Results published in PubChem BioAssay.
Calls of active or inactive are those of the source.

Columns and labels:
[1] = system: Plasmodium falciparum Sir2 (PF13_0152, Sir2A); experiment: pfSir2 binders on small-molecule microarrays, primary screen, biochemical, small-molecule microarray, 635 nm fluorescence (AID 1098); conditions: small-molecule microarray binding, fluorescence 635 nm; higher = more signal;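 note: score merges spot fluorescence intensity with its signal-to-noise ratio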
[2] = small-molecule microarray binders of probe aDKK1, primary screen, biochemical, biotinylated probe, 635/667 nm fluorescence (AID 1099); conditions: higher = more signal;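 note: score merges 667nm spot fluorescence with signal to noise across triplicate slides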
[3] = small-molecule microarray binders of probe aCHRDL2, primary screen, biochemical, biotinylated probe, 635/667 nm fluorescence (AID 1100); conditions: higher = more signal
[4] = splicing luciferase reporter signal modulators, primary screen, spliceosome inhibition project, cell-based, HEK293, splice +/- reporter (AID 1101); conditions: luminescence, 24 h, higher = more signal, called active from +8 up or from −8 down;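 note: HEK293 cells carrying a splicing-competent luciferase reporter gene; test concentration not given here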
[5] = target: Fibroblast growth factor 10 (Homo sapiens) (UniProt O15520); experiment: FGF10 binders on small-molecule microarrays, primary screen, biochemical, small-molecule microarray, 635 nm fluorescence (AID 1102); conditions: FGF10 binding, fluorescence 635 nm, higher = more signal
[6] = system: glycogen synthase kinase-3 (GSK3A per assay name; protocol says GSK3B); experiment: GSK3 binders on small-molecule microarrays, primary screen, biochemical, small-molecule microarray, 635 nm fluorescence, GSK3A (AID 1103); conditions: small-molecule microarray binding, fluorescence 635 nm; higher = more signal; note: the record names both GSK3A and GSK3B
[7] = target: Epidermal growth factor receptor (Homo sapiens) (UniProt P00533); experiment: EGFR binders on small-molecule microarrays, primary screen, biochemical, small-molecule microarray, 635 nm fluorescence (AID 1104); conditions: EGFR binding, higher = more signal;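 note: score merges 667 nm emission intensity with spot signal to noise over triplicate slides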
[8] = target: Follistatin-related protein 3 (Homo sapiens) (UniProt O95633); experiment: FSTL3 binders on small-molecule microarrays, primary screen, biochemical, small-molecule microarray, 635 nm fluorescence (AID 1105); conditions: FSTL3 binding, higher = more signal;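 note: score merges emission near 667 nm and signal to noise per printed spot across three slides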
[9] = target: Dickkopf-related protein 1 (Homo sapiens) (UniProt O94907); experiment: DKK1 binders on small-molecule microarrays, primary screen, biochemical, small-molecule microarray, 635 nm fluorescence scan (AID 1106); conditions: DKK1 binding, higher = more signal;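 note: score merges emission near 667 nm with signal to noise over three replicate slides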
[10] = system: Inhibin beta A chain (activin A); experiment: INHBA (activin A) binders on microarrays, primary screen, biochemical, small-molecule microarray, 635 nm fluorescence scan (AID 1107); conditions: small-molecule microarray binding, higher = more signal;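 note: mouse activin A protein probed at 4.33 µg/mL on printed slides; score merges bound-protein fluorescence near 667 nm with spot signal-to-noise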
[11] = system: Human papillomavirus type 1a protein E7 (residues 44-93); experiment: HPV1a E7 fragment binders on microarrays, primary screen, biochemical, small-molecule microarray, residues 44-93, 635 nm fluorescence (AID 1108); conditions: small-molecule microarray binding, fluorescence 635 nm; higher = more signal;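 note: E7 fragment applied at 1 µg/mL in TBST for 1 h at 4 C; score combines spot fluorescence with its signal to noise ratio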
[12] = modulators of HCV replicon luciferase signal, primary screen, HCV replication inhibitor project, Huh7 cells, luciferase reporter (AID 1109); conditions: 48 h, higher = more signal;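 note: huh7 hepatoma cells harbouring a luciferase neomycin HCV replicon reporter; luciferase luminescence as measure of HCV replicon replication; test concentration not given here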
[13] = target: Left-right determination factor 2 (Homo sapiens) (UniProt O00292); experiment: LEFTY2 binders on small-molecule microarrays, primary screen, biochemical, small-molecule microarray, 635 nm fluorescence scan (AID 1110); conditions: LEFTY2 binding, higher = more signal
[14] = target: Calmodulin-1 (Homo sapiens) (UniProt P0DP23); experiment: CALM1 binders on microarrays, EGTA buffer, profiling panel, biochemical, small-molecule microarray, Cy5-labelled CALM1 (AID 1111); conditions: Cy5-CALM1 binding fluorescence, higher = more signal;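 note: labelled calmodulin applied in Tris saline Tween buffer holding calcium plus EGTA and DTT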
[15] = target: Calmodulin-1 (Homo sapiens) (UniProt P0DP23); experiment: calcium-bound CALM1 binders on microarrays, profiling panel, artefact control for SMM control-protein annotation, biochemical, small-molecule microarray, Cy5-labelled CALM1, plus calcium (AID 1112); conditions: Cy5-CALM1 binding fluorescence, higher = more signal;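 note: score merges spot fluorescence with signal to noise from triplicate slides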
[16] = small-molecule microarray binders of probe aWnt5a, primary screen, biochemical, biotinylated probe, 635/667 nm fluorescence (AID 1113); conditions: higher = more signal;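 note: score merges 667 nm fluorescence intensity with signal-to-noise per printed feature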
[17] = small-molecule microarray binders of probe aShh, primary screen, biochemical, biotinylated probe, 635/667 nm fluorescence (AID 1114); conditions: higher = more signal;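 note: probe is biotin-labelled aShh protein from a stem cell growth factor screen; measures binding of labelled protein to compounds printed on the slide; score merges feature fluorescence at 667 nm with signal-to-noise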
[18] = small-molecule microarray binders of probe aNog, primary screen, biochemical, biotinylated probe, 635/667 nm fluorescence (AID 1115); conditions: higher = more signal;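 note: probe is biotinylated aNog protein used at 0.15 µg/mL for 1 h at 4 C; z-score combines 667 nm fluorescence of each spot with its signal to noise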
[19] = target: Torsin-1A-interacting protein 1 (Homo sapiens) (UniProt Q5JTV8); experiment: LAP1 binders from COS7 cell lysate, primary screen, small-molecule microarray, 635/667 nm fluorescence (AID 1116); conditions: COS7-hLAP1 lysate binding, 635 nm fluorescence, higher = more signal
[20] = target: Alpha-bungarotoxin (Bungarus multicinctus) (UniProt P60615); experiment: alpha-bungarotoxin binders on microarray, profiling panel, artefact control for SMM control protein annotation, biochemical, small-molecule microarray, Alexa647 label, 635/667 nm fluorescence (AID 1117); conditions: alpha-BTX-A647 binding fluorescence, higher = more signal
Sequence of Alpha-bungarotoxin (Bungarus multicinctus) (P60615 whole entry, looked up): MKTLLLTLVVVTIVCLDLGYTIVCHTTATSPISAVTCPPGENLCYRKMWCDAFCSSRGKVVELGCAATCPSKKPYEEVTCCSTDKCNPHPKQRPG

Sequence of Left-right determination factor 2 (Homo sapiens) (O00292 whole entry, looked up): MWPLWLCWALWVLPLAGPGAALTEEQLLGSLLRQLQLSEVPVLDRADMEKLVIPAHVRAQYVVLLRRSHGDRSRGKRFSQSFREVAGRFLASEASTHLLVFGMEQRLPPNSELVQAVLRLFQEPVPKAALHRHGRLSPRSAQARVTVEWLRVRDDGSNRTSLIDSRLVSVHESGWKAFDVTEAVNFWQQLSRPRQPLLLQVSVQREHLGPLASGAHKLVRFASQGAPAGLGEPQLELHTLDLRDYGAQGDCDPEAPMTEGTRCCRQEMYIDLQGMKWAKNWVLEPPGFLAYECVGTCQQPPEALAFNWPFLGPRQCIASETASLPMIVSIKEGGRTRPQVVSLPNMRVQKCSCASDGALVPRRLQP
Sequence of Follistatin-related protein 3 (Homo sapiens) (O95633 whole entry, looked up): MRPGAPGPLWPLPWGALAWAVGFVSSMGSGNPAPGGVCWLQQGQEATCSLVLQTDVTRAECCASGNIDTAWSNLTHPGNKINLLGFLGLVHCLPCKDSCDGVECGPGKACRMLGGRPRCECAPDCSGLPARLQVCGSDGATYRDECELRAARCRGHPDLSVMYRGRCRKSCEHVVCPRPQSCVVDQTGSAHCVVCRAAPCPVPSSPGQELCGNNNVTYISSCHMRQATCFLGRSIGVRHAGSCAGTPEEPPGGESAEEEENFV
Sequence of Dickkopf-related protein 1 (Homo sapiens) (O94907 whole entry, looked up): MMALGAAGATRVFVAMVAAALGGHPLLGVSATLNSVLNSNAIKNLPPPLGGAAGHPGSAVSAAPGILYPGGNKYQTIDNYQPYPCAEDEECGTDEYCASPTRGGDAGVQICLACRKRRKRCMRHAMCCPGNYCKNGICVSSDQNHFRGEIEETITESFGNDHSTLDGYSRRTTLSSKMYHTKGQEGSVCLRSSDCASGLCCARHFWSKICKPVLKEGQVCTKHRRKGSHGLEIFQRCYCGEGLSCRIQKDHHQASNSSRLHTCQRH
Sequence of Epidermal growth factor receptor (Homo sapiens) (P00533 whole entry, looked up): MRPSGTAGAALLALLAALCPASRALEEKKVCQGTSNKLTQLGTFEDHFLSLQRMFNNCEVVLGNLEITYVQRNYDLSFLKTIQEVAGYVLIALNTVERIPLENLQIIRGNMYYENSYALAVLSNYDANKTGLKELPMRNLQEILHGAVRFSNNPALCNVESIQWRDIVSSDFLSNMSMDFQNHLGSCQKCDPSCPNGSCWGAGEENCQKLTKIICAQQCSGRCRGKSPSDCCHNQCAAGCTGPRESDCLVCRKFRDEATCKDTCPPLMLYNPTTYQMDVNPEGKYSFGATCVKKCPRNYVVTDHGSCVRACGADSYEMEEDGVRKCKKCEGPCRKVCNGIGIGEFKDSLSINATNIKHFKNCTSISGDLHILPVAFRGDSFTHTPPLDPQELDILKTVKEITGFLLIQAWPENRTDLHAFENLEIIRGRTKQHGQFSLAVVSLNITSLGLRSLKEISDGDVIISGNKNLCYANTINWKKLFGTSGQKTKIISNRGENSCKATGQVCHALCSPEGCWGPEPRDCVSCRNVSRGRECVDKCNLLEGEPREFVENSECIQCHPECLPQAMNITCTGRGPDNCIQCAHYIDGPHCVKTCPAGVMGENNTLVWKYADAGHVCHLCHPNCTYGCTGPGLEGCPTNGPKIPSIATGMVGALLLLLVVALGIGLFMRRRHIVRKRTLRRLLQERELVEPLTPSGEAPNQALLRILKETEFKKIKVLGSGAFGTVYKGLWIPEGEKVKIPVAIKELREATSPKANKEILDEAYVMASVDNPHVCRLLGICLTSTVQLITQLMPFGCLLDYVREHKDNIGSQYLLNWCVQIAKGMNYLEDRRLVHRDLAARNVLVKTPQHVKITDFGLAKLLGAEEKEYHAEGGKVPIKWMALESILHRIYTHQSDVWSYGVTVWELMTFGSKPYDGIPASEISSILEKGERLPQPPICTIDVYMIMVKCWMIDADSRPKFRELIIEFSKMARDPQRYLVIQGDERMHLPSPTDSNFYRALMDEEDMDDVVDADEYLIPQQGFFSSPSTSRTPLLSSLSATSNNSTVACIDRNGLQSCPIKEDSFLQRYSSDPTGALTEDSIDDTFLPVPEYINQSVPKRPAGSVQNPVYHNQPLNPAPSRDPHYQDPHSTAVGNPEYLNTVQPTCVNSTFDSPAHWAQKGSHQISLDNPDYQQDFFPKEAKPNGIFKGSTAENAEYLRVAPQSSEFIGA
Sequence of Fibroblast growth factor 10 (Homo sapiens) (O15520 whole entry, looked up): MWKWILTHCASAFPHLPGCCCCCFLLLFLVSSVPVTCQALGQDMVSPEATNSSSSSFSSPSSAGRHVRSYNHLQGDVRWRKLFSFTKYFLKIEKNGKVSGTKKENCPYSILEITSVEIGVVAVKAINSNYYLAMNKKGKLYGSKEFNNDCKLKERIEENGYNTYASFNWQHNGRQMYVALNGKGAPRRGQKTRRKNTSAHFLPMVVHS
Sequence of Torsin-1A-interacting protein 1 (Homo sapiens) (Q5JTV8 whole entry, looked up): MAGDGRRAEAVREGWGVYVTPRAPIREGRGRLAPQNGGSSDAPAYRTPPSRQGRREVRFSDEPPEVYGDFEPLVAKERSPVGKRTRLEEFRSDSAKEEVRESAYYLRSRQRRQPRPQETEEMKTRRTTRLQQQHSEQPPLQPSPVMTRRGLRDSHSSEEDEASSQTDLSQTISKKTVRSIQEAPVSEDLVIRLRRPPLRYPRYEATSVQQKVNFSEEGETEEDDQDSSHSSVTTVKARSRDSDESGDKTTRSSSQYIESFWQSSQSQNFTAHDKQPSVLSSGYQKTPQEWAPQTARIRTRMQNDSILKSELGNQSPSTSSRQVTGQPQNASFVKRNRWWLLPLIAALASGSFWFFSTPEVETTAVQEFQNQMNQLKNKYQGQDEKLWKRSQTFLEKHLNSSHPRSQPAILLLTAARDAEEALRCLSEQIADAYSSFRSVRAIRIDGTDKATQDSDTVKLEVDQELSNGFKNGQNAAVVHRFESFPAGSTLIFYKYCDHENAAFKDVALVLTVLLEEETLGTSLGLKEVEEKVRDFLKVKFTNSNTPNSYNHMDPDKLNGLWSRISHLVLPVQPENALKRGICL

Compound | composite z-score [1] | composite z-score [2] | composite z-score [3] | z-score [4] | composite z-score [5] | composite z-score [6] | composite z-score [7] | composite z-score [8] | composite z-score [9] | composite z-score [10] | composite z-score [11] | z-score [12] | composite z-score [13] | composite z-score [14] | composite z-score [15] | composite z-score [16] | composite z-score [17] | composite z-score [18] | composite z-score [19] | composite z-score [20]
O=C1C2C=CC(C(O)c3ccc(F)cc3)N(Nc3ccc([N+](=O)[O-])cc3)C2C(=O)N1c1ccccc1 (stereo not given) | 1.38 | 0.343 | 0.839 | 0.516 (inactive) | 0.638 | 1.07 | -0.125 | 0.558 | -0.272 | 0.556 | 0.883 | -1.03 | -0.424 | 1.76 | 0.554 | 0.155 | 0.294 | 0.0676 | 0.733 | 1.76
CCCCCCCCCCC(O)C1C=CC2C(=O)NC(=O)C2N1Nc1ccc(Cl)cc1Cl (stereo not given) | -0.856 | -0.214 | 0.935 | -0.723 (inactive) | -0.127 | -0.535 | -0.724 | -0.88 | -1.04 | 1.14 | 0.732 | -1.26 | -1.67 | 1.21 | 1.21 | -0.122 | -0.138 | 1.07 | 0.345 | -0.133
CCCC1(C(=O)OC)C=C2C(=C(c3ccccc3)C(=O)C2C)CN1 (stereo not given) | -0.495 | 0.717 | 1.16 | -1.14 (inactive) | -0.157 | -0.636 | -0.278 | -0.0458 | -0.704 | 1.44 | -0.719 | -1.85 | 0.0193 | 0.155 | -0.253 | -0.0203 | 0.108 | 1.75 | 1.05 | 0.287
COCCCNC(=O)[C@@]1(Cc2ccccc2CN=[N+]=[N-])N=C(c2ccc(OCCCO)cc2)O[C@H]1c1ccccc1CN=[N+]=[N-] | 1.25 | 0.616 | 1.09 | -1.51 (inactive) | 1.43 | 0.186 | -0.334 | 0.299 | -0.629 | 0.849 | 1.37 | -3.39 | -0.443 | 1.36 | 0.875 | 0.173 | 0.311 | -0.69 | 0.852 | 1.84
NC(=O)N1C(=O)C2C(C1=O)C1C=C(CCCO)C2C(C2CC2)N1Cc1cc2c(cc1Br)OCO2 (stereo not given) | -0.267 | -0.165 | 0.32 | 0.901 (inactive) | -0.395 | -0.645 | -0.376 | -0.252 | -0.891 | 0.943 | -0.443 | -0.264 | -0.549 | 0.0653 | 0.357 | -0.12 | 0.0278 | -0.0065 | -0.111 | 0.515
COCCOC(=O)N1C(=O)[C@@]2(c3cc(C#CC4(O)CCCCCC4)ccc31)[C@H](C(=O)Nc1nc3ccccc3s1)[C@H]1C(=O)O[C@H](c3ccccc3)[C@H](c3ccccc3)N1[C@@H]2c1ccccc1OCCO | 1.07 | 0.199 | 0.365 | -0.616 (inactive) | 1.3 | 1.29 | 0.38 | 1.05 | 0.287 | -0.0079 | -0.441 | -1.66 | 0.555 | 1.71 | 0.926 | -0.0165 | 0.321 | 0.546 | 0.547 | 2.37
O=C1NC(=O)C2C1C=CC(C(O)c1ccc(-c3ccccc3)s1)N2Nc1ccc(Cl)cc1Cl (stereo not given) | 1.02 | -0.214 | 0.956 | 0.624 (inactive) | 0.227 | 0.508 | 0.112 | 0.992 | -0.729 | 0.959 | 1.29 | 1.7 | -0.114 | 1.65 | 1.03 | 0.1 | 0.213 | -0.358 | 0.712 | 1.06
O=C1C2C=CC(C(O)c3cc(C(F)(F)F)cc(C(F)(F)F)c3)N(Nc3ccccc3)C2C(=O)N1c1ccccc1 (stereo not given) | 1.24 | 0.723 | 0.433 | -2.9 (inactive) | -0.239 | 0.22 | -0.303 | -0.154 | -0.667 | 1.01 | 1.44 | -0.761 | -0.457 | 0.925 | 0.388 | -0.0425 | -0.358 | 0.341 | 1.07 | 0.63
Cc1ccc(S[C@]2(C(=O)O)CC(=O)N(Cc3ccccc3C(F)(F)F)[C@@H]2c2ccc(CO)cc2I)cc1 | -0.135 | -0.537 | 0.337 | -1.15 (inactive) | -0.39 | -0.518 | -1.11 | -1 | -1.28 | 1.16 | 0.4 | -1.26 | -1.66 | -0.633 | -0.711 | -0.12 | -0.315 | -0.322 | -0.327 | -0.247
COc1ccc(CCNC(=O)[C@@]2(c3ccc([N+](=O)[O-])cc3)CC(=O)N(CC34CC5CC(CC(C5)C3)C4)[C@@H]2c2ccc(CO)cc2I)cc1 | 1.01 | -0.153 | -0.263 | -0.287 (inactive) | 1.15 | 1.04 | 0.233 | 0.861 | 0.424 | -0.444 | 1.38 | -3.41 | 0.261 | 0.408 | -0.266 | -0.0643 | -0.312 | 0.769 | 0.757 | 0.962
NC(=O)[C@@]1(Cc2ccccc2)N=C(c2ccc(OCCCO)cc2)O[C@H]1c1ccccc1 | 0.363 | 0.963 | 1.22 | -1.26 (inactive) | 1.15 | -0.327 | 0.0149 | -0.68 | -0.348 | 0.87 | -1.02 | -0.605 | -0.949 | 1.19 | 1.2 | -0.11 | 0.629 | 1.06 | 3.1 | -0.387
